Screening data: PubChem, National Center for Advancing Translational Sciences (NCATS)
Coupling enz: inhibits coupling enzyme system, counter-screen for aldolase hits; coupling enzyme system counterscreen, AmpLite Red fluorescence; activity change, negative = inhibition, % at 58.2 µM, hits read low; 0.67% of 290,000 active; AID 2472; in the data active = activity change below about -30%
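Counterscreen lacking aldolase: glyceraldehyde-3-phosphate coupling-enzyme reagent preincubated 10 min at RT with compound (at 57.5 uM final), then substrate/coupling system with AmpLite Red added; fluorescence read at 525/598 nm after 20 min RT.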
Tau fluor counter: counter-screen for tau fibril formation inhibitors; tau K18 P301L Alexa594 fluorescence, heparin fibrillization; Potency, µM (highest dose often 57.7 µM); 0.93% of 280,000 active; also: nearly all actives have a fitted effect of over 55% in size
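Human K18 P301L tau (15 uM unlabeled plus 0.24 uM Alexa 594-labeled, final) in 100 mM sodium acetate pH 7 was mixed with compound and 20 uM heparin and incubated 6 hr at 37 C.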
Tau fibril FP: blocks human tau fibril formation measured by polarization. AID 1468. Potency, µM (series often up to 57.7 µM), most hits filed as inhibitors. K18 P301L tau heparin fibrillization, Alexa594 FP, 6 h. P10636. 0.39% of 280,000 active; also: nearly all actives have a fitted effect of over 55% in size
Target sequence (P10636 561-689 P618L limits assumed): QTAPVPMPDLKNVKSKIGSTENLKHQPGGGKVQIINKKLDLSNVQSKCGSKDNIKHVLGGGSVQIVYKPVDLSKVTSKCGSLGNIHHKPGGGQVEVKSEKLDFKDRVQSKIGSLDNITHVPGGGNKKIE
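K18 P301L tau (15 uM unlabeled/0.24 uM Alexa 594-labeled, final) + compound + heparin 20 uM final; 100 mM NaOAc pH 7; 6 hr 37 C; ThT 30 uM final added, 1 hr RT; FP ex 555/em 632 nm.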
Tau fibril ThT: tau fibrillization inhibition (ThT binding); P10636; recombinant tau K18 P301L, heparin-induced fibrillization, ThT fluorescence; Potency, µM (top dose mostly 57.4 µM), actives largely listed as inhibitors; 2.1% of 270,000 active; also: nearly all actives have a fitted effect of over 55% in size
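Fibril formation assay: tau K18 P301L at 15 uM with trace Alexa 594 label, heparin inducer 20 uM, pH 7 sodium acetate buffer, 37 C for 6 hr; endpoint ThT signal.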
JMJD2E inh: inhibitors of human JMJD2E histone demethylase. B2RXH2. JMJD2E catalytic domain, FDH-coupled NADH fluorescence (FDH is formaldehyde dehydrogenase). AID 2147. Potency, µM (top dose mostly 57.1 µM), actives largely listed as inhibitors. 1.6% of 230,000 active; active = well fitted inhibition curve with a large enough effect, not every such curve was filed as active; inconclusive = small, poorly fitted or top-dose-only effect, or another doubt; inactive = no such curve, though single readings can be large or run the other way; also: nearly all actives have a fitted effect of over 50% in size
Target sequence (B2RXH2 1-337 limits assumed): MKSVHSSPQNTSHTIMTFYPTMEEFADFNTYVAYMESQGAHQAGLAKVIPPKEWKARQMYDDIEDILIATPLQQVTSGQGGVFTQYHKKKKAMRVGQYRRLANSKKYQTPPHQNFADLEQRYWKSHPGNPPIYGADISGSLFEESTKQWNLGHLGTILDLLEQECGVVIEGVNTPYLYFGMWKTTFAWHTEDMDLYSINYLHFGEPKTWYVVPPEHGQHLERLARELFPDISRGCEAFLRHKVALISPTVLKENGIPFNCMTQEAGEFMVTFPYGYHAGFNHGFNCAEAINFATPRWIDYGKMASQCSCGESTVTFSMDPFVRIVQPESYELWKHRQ
Hits are given with their value; 0 = inactive; ? = inconclusive; - = not tested or not shown; [ ] = remark or other dose. Rows were chosen to be rich in hits. Some 3% of all compounds tested hit in one or more screens of this group. Unless noted, calls follow the shape of the dose curve; as a rule, active = well fitted curve in the direction sought with a large enough effect; inconclusive = small, poorly fitted or top-dose-only effect, or another doubt; inactive = no such curve, though single readings can be large; an effect the other way counts as inactive or inconclusive.

SMILES	Coupling enz	Tau fluor counter	Tau fibril FP	Tau fibril ThT	JMJD2E inh
Cc1cccc(C)c1Nc1nnc(SCc2nc3ccccc3s2)s1	0	0	0	?	0
CCOc1ccc(S(=O)(=O)NCc2cccnc2)cc1C	0	0	0	0	0
CC(N)(COP(=O)(O)O)C(=O)O (configuration not stated)	-	0	0	0	-
COc1ccc(/C=C/C(=O)Nc2sc(C)c(C)c2C(=O)O)cc1	-	?	0	2.2µM	-
COc1ccc(Cn2c(=O)c3cccnc3n(CC(=O)Nc3c(C)cc(C)cc3C)c2=O)cc1	-	0	0	0	-
Oc1ccc(N=Nc2n[nH]c(-c3ccccc3)n2)cc1	0	0	0	2.51µM	0
Oc1[nH]c2ccc(Br)cc2c1N=NC(=S)Nc1ccc(F)cc1	0	0[0.0958 µM]	0[0.0958 µM]	-	0
CCOC(=O)c1sc(NC(C)=O)cc1C	0	0	0	0	0
CC(=O)c1cccc(NC(=O)c2ccc3c(c2)N(Cc2ccc(C)cc2)CCS3)c1	-	?	0	0	-
Oc1ccc(N=Nc2n[nH]c(-c3ccc(Br)cc3)n2)cc1	0	?	0	2.24µM	0
Nc1ccc2nc(C(F)(F)F)[nH]c2c1	0	0	0	?	?
CN(C)c1ccc(N=Cc2nc(-c3ccccc3)oc2OC(=O)c2cccc(Br)c2)cc1	0	0	?	10µM	0
Cc1ccc[n+](-c2nc([O-])sc2/C=N/Nc2ccc([N+](=O)[O-])cc2)c1	0	0	0	14µM	0
O=C(Nc1ccc(Cl)c(Cl)c1)C1=Cc2ccccc2OC1	0	?	16µM	?	?
CCN(CC)S(=O)(=O)c1ccc2c(c1)c(=O)c(C(=O)NCc1ccccc1Cl)cn2C	-	0	0	0	-
O=c1[nH]c(-[n+]2ccccc2)c(/C=N/NC([S-])=Nc2ccccc2)s1	0	0	?	28µM	0
Cc1nn(-c2ccccc2)c(C)c1/C=N/n1cnnc1	0	0	0	0	0
Cc1cccc([C@H]2[C@@H]3C=CC(C)C[C@@H]3C(=O)N2Cc2ccccc2)c1 (some centres not stated)	0	0	0	0	-
CC[Si](CC)(CC)O[C@H]([C@@H](C)COCOC)[C@@H](C)COCc1ccc(OC)cc1	0	-	-	-	-
Cc1ccc(NC(=S)N=Nc2c(O)[nH]c3ccccc23)cc1	0	?	?	?	0
COC(=O)c1ccc(-c2ccc(C(c3c(C)[nH][nH]c3=O)c3c(C)[nH][nH]c3=O)o2)cc1	-44.5	0	?	5.01µM	?
O=S(=O)(Nc1ccc(S(=O)(=O)Nc2ccccc2)cc1)c1ccccc1	0	0	0	0	0
CCN(CC)c1ccc(C(=O)Nc2ccc3nc(N(CC)CC)cc(C)c3c2)cc1	-	14.1µM[quencher]	0	3.55µM	-
COc1cc(OC)c(OC)cc1/C=N/NC(=O)c1ccc(=O)n(C)c1	0	0	0	0	0
CCOC(=O)c1sc(Nc2ccc(OCC)cc2)nc1C	0	?	?	?	?
SMILES	Coupling enz	Tau fluor counter	Tau fibril FP	Tau fibril ThT	JMJD2E inh
Cc1[nH]c2ccccc2c1/C=N/NC(=O)c1cccc(F)c1	0	0	?	?	0
N#CSCC(=O)c1cccc2ccccc12	0	0	?	25µM	0
Cc1ccc(C(=O)c2no[n+]([O-])c2C(=O)c2ccc(C)cc2)cc1	0	0	?	14.1µM	0
Cc1cc(O)c2c(C)c(CC(=O)NCc3ccccc3Cl)c(=O)oc2c1	-	0	0	0	-
COc1ccc(Nc2ccc3c(c2)=NC2(CCCCC2)[N+]=3[O-])cc1	-48	?	?	4.5µM	?
CN(C)c1ccc(NC(=O)CSc2nnc(-c3ccco3)c(-c3ccco3)n2)cc1	0	-	-	-	-
Cc1nc(NC(=O)CC(C)C)sc1-c1csc(Nc2ccc(Cl)cc2Cl)n1	0	22.4µM[quencher]	0	?	0
CC(=O)[C@@H]1[C@@H]2C(=O)N(Cc3ccccc3)C(=O)[C@@H]2C2c3ccccc3C=CN21 (some centres not stated)	-33	0	0	?	0
COc1ccc(-c2cc(-c3cc(OC)ccc3O)[nH]n2)cc1	0	16µM[quencher]	0	?	?
